Out of some 5,500 compounds screened, about 2,000 (36%) were called active. Not shown: some 18% with an inconclusive outcome. No stated cut-off is given here; in the data, active means normalized growth mostly below about 0.91 (no sharp cut-off); inconclusive means no clear call, values can overlap the other calls; inactive means mostly above about 0.92. The list shows a part of the results.
Assay: chemical genetic growth profiling, strain panel (AID 1159580);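 further: tested at 20 µM; growth read once vehicle control cultures reached saturation at 30 °C; 1 = growth at the plate median or of vehicle wells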
Conditions: S. cerevisiae deletion strains, growth OD

Measured: normalized growth

NC(N)=NOCCC(N)C(=O)O (stereo not given)
inactive: locus YAL040C, strain CLN3, stronger effect = lower value 0.988 | locus YER002W, strain NOP16, stronger effect = lower value 0.98 | locus YGR078C, strain PAC10, stronger effect = lower value 0.996 | locus YGR229C, strain SMI1, stronger effect = lower value 1.01 | locus YMR263W, strain SAP30, stronger effect = lower value 0.98 | locus YNL175C, strain NOP13, stronger effect = lower value 0.984 | locus YNL197C, strain WHI3, stronger effect = lower value 0.984 | locus YNL224C, strain SQS1, stronger effect = lower value 0.999 | locus YOR083W, strain WHI5 (second series), stronger effect = lower value 0.975 | locus YPL241C, strain CIN2, stronger effect = lower value 0.996
